# Measured values from PubChem BioAssay.
# Active and inactive are the calls of the source.
# How the values were obtained:
# Albumin (Bos taurus) = Albumin (Bos taurus) (UniProt P02769); assay: compounds binding labelled BSA control protein – biochemical, small-molecule microarray, Alexa647 label, 635/667 nm fluorescence, artefact control for SMM control protein annotation, profiling panel (AID 1118); conditions: BSA-A647 binding, fluorescence 635 nm, higher = more signal;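 further: score merges 667 nm emission intensity and signal-to-noise per printed compound spot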
# [1] = probe aXIP binding to arrayed compounds – biochemical, NeuroSMM set, 635/667 nm fluorescence, primary screen (AID 1119); conditions: small-molecule microarray, higher = more signal, called active from +8 up or from −8 down;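 further: probe is the protein aXip251-270 applied at 1 µg/mL to compound-printed slides; binding of probe to printed compounds measured as 667 nm fluorescence plus signal to noise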
# [2] = probe aNOTCH3 binding on compound microarray – biochemical, small-molecule microarray, 635/667 nm fluorescence, primary screen (AID 1120); conditions: higher = more signal;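 further: probe is a biotin-tagged antibody raised against NOTCH3 rather than NOTCH3 protein; score merges spot fluorescence near 667 nm with spot signal to noise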
# [3] = probe aNOTCH2 binding on compound microarray – biochemical, small-molecule microarray, 635/667 nm fluorescence, primary screen (AID 1121); conditions: higher = more signal;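 further: score merges feature fluorescence read at 667 nm with its signal to noise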
# [4] = target: Carbonic anhydrase 2 (Homo sapiens) (UniProt P00918); assay: compounds binding carbonic anhydrase 2 – biochemical, small-molecule microarray, Alexa647-labelled CAII, profiling panel (AID 1122); conditions: CAII-A647 binding fluorescence, higher = more signal
# [5] = COS7 lysate on small-molecule microarray, probe aHis, 635 nm (AID 1123); conditions: COS7 cell lysate, fluorescence, higher = more signal;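 further: z-score combines 667nm fluorescence intensity with signal-to-noise per printed compound spot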
# [6] = probe aLAP1 signal on lysate-treated microarray – cell lysate, small-molecule microarray, COS7 lysate, primary screen (AID 1124); conditions: probe aLAP1, fluorescence, higher = more signal;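 further: lysate comes from COS7 cells expressing LAP1 and is applied at 0.3 µg/mL; score merges spot fluorescence near 667 nm with signal-to-noise over triplicate slides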
# Sam68 (KHDRBS1) = assay: compounds binding KHDRBS1 protein – biochemical, small-molecule microarray, 635 nm fluorescence, primary screen (AID 1125); conditions: higher = more signal;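 further: score merges 667 nm channel intensity with signal to noise over triplicate slides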
# [7] = system: Chordin-like protein 2 (CHRDL2); assay: compounds binding chordin-like 2 – biochemical, small-molecule microarray, 635 nm fluorescence, primary screen (AID 1126); conditions: fluorescence 635 nm, higher = more signal;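 further: printed compound slides probed with Chrdl2 protein at 4 µg/mL for 1 h at 4 C; score merges 667 nm emission intensity with signal to noise over three replicate slides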
# [8] = target: Concanavalin-A (Canavalia ensiformis) (UniProt P02866); assay: compounds binding concanavalin A lectin – biochemical, small-molecule microarray, Alexa647 label, 635 nm, artefact control for SMM control protein annotation, primary screen (AID 1127); conditions: ConA-A647 binding fluorescence, higher = more signal;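 further: z combines 667 nm emission intensity with signal-to-noise across three replicate slides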
# [9] = compounds binding Alexa647 anti-His antibody – biochemical, small-molecule microarray, 635 nm fluorescence, artefact control for SMM control protein annotation, primary screen (AID 1128); conditions: higher = more signal;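 further: score merges feature fluorescence with signal-to-noise for each printed compound spot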
# [10] = system: Human papillomavirus type 1a E7 protein (residues 1-88); assay: HPV1a E7 small-molecule binders, primary screen, biochemical, small-molecule microarray, residues 1-88, 635 nm (AID 1129); conditions: small-molecule microarray binding, fluorescence 635 nm; higher = more signal
# [11] = target: Focal adhesion kinase 1 (Homo sapiens) (UniProt Q05397); assay: PTK2 protein binding on printed compound slides – biochemical, small-molecule microarray, 635/667 nm fluorescence, BSA, DTT, primary screen (AID 1130); conditions: 635 nm fluorescence, higher = more signal;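 further: composite of spot emission at 667 nm and signal to noise over triplicate slides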
# [12] = system: Fibrinogen (Alexa647-labelled); assay: Alexa647-fibrinogen binding to printed small molecules – biochemical, small-molecule microarray, 635/667 nm fluorescence, artefact control for SMM control-protein annotation, profiling panel (AID 1131); conditions: fibrinogen-A647 binding fluorescence, higher = more signal;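 further: z-score merges 667 nm fluorescence with per-spot signal-to-noise over triplicate slides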
# [13] = target: Follistatin (Homo sapiens) (UniProt P19883); assay: FST protein binding to printed compounds – biochemical, small-molecule microarray, 635/667 nm fluorescence, primary screen (AID 1132); conditions: 635 nm fluorescence, higher = more signal
# [14] = target: Fibroblast growth factor 2 (Homo sapiens) (UniProt P09038); assay: basic fibroblast growth factor binding to printed compounds – biochemical, small-molecule microarray, 635/667 nm fluorescence, primary screen (AID 1133); conditions: FGF2, fluorescence 635/667, higher = more signal
# [15] = JC-1 mitochondrial potential readout, lung cancer cells – cell-based, A549, JC-1 fluorescence, basal, 24 h, 100 nL, profiling panel (AID 1138); conditions: higher = more signal;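 further: A549 lung adenocarcinoma cells under basal conditions with no added stimulus; test concentration not given here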
# Lefty1 = Lefty1 protein binding to printed compounds – biochemical, small-molecule microarray, 635/667 nm fluorescence, primary screen (AID 1139); conditions: fluorescence 635/667, higher = more signal
# [16] = system: wheat germ agglutinin (Triticum aestivum), Alexa647-labelled; assay: Alexa647-WGA lectin binding to printed small molecules – biochemical, small-molecule microarray, 635/667 nm fluorescence, artefact control for SMM control-protein annotation, profiling panel (AID 1140); conditions: WGA-A647 binding, 635 nm fluorescence, higher = more signal;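 further: score merges 667 nm feature emission with signal to noise over triplicate slides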
# [17] = target: Luciferin 4-monooxygenase (Photinus pyralis) (UniProt P08659); assay: inhibition of purified Photinus pyralis luciferase – biochemical, luminescence, purified enzyme, 2006 set, primary screen (AID 1141); conditions: purified firefly luciferase, SteadyGlo luminescence, 30 min; higher = more signal, called active from +8 up or from −8 down;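 further: cell-free assay with purified firefly luciferase at 100 ng per well in PBS; test concentration not given here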
# Chain of Luciferin 4-monooxygenase (Photinus pyralis) (P08659 whole entry, looked up): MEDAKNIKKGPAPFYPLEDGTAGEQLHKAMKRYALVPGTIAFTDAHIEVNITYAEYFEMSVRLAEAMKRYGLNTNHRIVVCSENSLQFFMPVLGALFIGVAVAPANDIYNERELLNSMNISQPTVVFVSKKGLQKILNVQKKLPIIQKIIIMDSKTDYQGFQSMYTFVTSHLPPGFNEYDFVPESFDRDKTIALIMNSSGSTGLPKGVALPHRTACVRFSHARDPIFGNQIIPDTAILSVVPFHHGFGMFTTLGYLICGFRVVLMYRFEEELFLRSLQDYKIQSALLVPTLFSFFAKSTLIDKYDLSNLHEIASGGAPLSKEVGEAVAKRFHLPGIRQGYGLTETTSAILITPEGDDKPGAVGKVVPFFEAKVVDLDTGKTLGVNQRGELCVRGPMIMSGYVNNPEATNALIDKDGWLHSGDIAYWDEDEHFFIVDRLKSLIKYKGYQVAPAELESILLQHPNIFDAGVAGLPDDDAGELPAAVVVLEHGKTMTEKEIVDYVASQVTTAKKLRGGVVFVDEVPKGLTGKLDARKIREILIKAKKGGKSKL
# Chain of Focal adhesion kinase 1 (Homo sapiens) (Q05397 whole entry, looked up): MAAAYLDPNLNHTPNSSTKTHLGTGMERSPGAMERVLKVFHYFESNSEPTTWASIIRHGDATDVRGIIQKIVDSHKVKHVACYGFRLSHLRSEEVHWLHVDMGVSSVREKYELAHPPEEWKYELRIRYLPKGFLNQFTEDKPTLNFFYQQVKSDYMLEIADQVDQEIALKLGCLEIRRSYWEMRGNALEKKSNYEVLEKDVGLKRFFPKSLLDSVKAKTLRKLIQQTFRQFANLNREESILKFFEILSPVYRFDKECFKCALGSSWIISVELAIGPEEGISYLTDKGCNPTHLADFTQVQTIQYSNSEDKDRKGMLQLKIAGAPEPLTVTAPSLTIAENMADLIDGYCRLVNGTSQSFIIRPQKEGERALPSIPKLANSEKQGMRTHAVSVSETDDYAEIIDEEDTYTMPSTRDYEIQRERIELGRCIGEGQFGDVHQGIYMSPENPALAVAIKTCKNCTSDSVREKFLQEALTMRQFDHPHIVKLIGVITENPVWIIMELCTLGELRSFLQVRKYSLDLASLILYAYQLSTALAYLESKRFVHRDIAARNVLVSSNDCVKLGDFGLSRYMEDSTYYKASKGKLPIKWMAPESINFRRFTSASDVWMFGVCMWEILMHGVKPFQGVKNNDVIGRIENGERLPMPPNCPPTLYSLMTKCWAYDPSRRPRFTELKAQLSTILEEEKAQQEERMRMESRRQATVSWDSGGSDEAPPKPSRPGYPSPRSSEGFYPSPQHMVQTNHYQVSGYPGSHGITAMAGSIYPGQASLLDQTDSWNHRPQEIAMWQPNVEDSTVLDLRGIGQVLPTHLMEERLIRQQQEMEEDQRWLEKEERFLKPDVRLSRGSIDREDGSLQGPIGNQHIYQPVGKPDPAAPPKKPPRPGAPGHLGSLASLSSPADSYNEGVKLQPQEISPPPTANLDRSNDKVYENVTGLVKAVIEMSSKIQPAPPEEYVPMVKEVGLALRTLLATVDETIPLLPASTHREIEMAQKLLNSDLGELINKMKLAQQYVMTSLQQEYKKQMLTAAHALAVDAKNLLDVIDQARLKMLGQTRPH
# Chain of Fibroblast growth factor 2 (Homo sapiens) (P09038 whole entry, looked up): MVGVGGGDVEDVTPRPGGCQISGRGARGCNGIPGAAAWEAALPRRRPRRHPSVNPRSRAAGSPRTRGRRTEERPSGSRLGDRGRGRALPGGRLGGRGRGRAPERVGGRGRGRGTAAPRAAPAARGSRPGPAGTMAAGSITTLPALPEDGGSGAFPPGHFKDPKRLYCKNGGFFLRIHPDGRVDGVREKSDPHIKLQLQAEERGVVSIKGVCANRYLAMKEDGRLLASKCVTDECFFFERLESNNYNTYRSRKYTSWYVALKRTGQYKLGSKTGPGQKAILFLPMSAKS
# Chain of Concanavalin-A (Canavalia ensiformis) (P02866 whole entry, looked up): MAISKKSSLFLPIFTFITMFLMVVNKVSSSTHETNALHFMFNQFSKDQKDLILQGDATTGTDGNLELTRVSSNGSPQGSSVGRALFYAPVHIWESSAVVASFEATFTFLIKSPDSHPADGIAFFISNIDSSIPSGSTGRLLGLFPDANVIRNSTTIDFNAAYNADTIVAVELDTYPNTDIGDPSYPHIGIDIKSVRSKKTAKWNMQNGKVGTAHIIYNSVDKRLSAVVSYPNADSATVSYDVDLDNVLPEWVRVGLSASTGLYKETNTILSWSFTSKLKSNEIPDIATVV
# Chain of Albumin (Bos taurus) (P02769 whole entry, looked up): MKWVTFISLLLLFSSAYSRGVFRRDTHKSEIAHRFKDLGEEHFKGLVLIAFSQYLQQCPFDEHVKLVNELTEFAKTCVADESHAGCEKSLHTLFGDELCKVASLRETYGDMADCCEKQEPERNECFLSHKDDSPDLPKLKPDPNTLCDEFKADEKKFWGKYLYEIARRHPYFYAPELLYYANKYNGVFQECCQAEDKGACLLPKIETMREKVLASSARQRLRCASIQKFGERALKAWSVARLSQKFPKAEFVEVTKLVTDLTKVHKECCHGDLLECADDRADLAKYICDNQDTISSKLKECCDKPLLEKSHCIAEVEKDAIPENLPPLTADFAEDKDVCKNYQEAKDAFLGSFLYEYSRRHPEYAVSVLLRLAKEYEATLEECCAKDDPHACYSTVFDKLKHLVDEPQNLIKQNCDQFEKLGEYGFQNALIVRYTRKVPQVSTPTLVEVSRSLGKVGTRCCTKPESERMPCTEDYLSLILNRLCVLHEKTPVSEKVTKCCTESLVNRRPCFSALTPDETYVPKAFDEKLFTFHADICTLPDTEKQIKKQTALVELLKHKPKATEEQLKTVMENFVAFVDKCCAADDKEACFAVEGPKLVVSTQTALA
# Chain of Follistatin (Homo sapiens) (P19883 whole entry, looked up): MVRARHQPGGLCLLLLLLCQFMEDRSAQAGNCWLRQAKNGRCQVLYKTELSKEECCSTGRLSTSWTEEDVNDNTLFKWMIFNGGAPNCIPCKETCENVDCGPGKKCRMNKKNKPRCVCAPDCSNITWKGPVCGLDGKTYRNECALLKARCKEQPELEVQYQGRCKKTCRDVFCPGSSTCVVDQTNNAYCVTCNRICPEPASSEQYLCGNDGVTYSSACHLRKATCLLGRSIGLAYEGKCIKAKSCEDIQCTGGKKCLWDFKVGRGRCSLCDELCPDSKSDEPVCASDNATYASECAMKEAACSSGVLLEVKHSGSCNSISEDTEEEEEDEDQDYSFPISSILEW
Compound,composite z-score (Albumin (Bos taurus)),composite Z-score [1],composite z-score [2],composite z-score [3],composite z-score [4],composite z-score [5],composite z-score [6],composite z-score (Sam68 (KHDRBS1)),composite z-score [7],composite z-score [8],composite z-score [9],composite z-score [10],composite z-score [11],composite z-score [12],composite z-score [13],composite z-score [14],z-score [15],composite z-score (Lefty1),composite z-score [16],z-score [17]
Cc1ccc(N2C(=O)c3ccccc3[C@@H](C(=O)NCC(C)C)[C@@H]2c2ccc(CO)cc2)nc1,-0.795,-0.204 (inactive),-0.465,-0.166,0.806,0.121,0.474,-0.205,-0.323,-0.418,0.0133,-0.871,-0.451,-0.877,-0.186,-0.246,0.738,-0.609,-0.674,-0.663 (inactive)
O=C1O[C@@H](c2ccccc2)[C@@H](c2ccccc2)N2[C@@H](c3ccccc3OCCO)[C@]3(C(=O)Nc4ccc(C#CC5(O)CCCCCC5)cc43)[C@@H](C(=O)NC[C@H](O)c3ccccc3)[C@H]12,0.644,1.17 (inactive),0.638,0.0062,0.244,2.29,0.146,1,-0.134,0.622,1.82,1.2,1.03,-0.51,1.17,0.106,-1.15,1.54,1.21,-0.215 (inactive)
C[N+](C)(C)CCCC[C@@H]1NC(=O)[C@H]2C[C@@H](C(=O)O)[C@@H](c3cccc(OCCO)c3)N2C1=O,0.969,3.73 (inactive),1.14,0.402,0.758,3.12,1.07,1.31,1.17,1.22,3.61,1.21,2.21,0.973,1.15,0.9,0.455,0.804,1.57,-0.317 (inactive)
CC(C)(C)OC(=O)CC[C@@]1(C(=O)NCC(O)CO)N=C(c2ccc(OCCCO)cc2)O[C@@H]1c1ccccc1 (stereo not given in full),1.01,0.595 (inactive),0.178,-0.0896,0.892,3.67,1.34,0.965,-1.65,0.537,0.0885,0.913,0.415,0.681,0.392,-0.691,0.477,-0.0491,0.467,-0.962 (inactive)
CC(C)C[C@@H]1NC(=O)[C@@H]2C[C@H](C(=O)NCCCCN(C)C)[C@H](c3ccc(O)cc3)N2C1=O,-0.0836,0.0699 (inactive),-0.236,-0.124,0.335,0.732,0.148,0.225,-0.631,-0.0663,2.74,-0.494,-0.462,-0.838,-0.21,-0.0947,-0.273,-0.477,-0.153,0.36 (inactive)
CCCCCCC#C[Si](O[C@H](c1ccccc1)c1cn([C@H](C)c2ccccc2)nn1)(C(C)C)C(C)C,0.672,0.282 (inactive),0.155,-0.0843,-0.0858,0.19,-0.164,0.729,0.267,0.809,0.475,0.386,-0.159,0.574,0.441,0.555,3.27,0.547,0.144,0.425 (inactive)
NC(=O)NCC#Cc1ccc2c(c1)[C@]1(C(=O)N2)[C@H](c2ccccc2OCCO)N2[C@H](c3ccccc3)[C@H](c3ccccc3)OC(=O)[C@H]2[C@@H]1C(=O)N1CCCCCCC1,0.0389,4.09 (inactive),1.72,0.813,0.951,3.72,1.86,1.29,1.05,1.11,0.443,1.25,2.2,0.505,1.37,0.927,-0.724,0.912,1.46,-0.87 (inactive)
CN1C(=O)C2C=CC(C(O)C3=C[C@H]4C[C@@H](C3)C4(C)C)N(Nc3ccc([N+](=O)[O-])cc3[N+](=O)[O-])C2C1=O (stereo not given in full),0.909,1.09 (inactive),0.289,0.186,0.722,2.38,0.805,1.12,0.51,1.16,1.45,1.16,0.588,0.978,1.07,0.0958,0.731,0.181,1.02,-0.88 (inactive)
Cc1ccc(S[C@]2(C(=O)NCc3ccccc3)CC(=O)N(Cc3cc(C(F)(F)F)cc(C(F)(F)F)c3)[C@@H]2c2ccc(CO)cc2)cc1,0.737,0.3 (inactive),-0.128,-0.208,0.433,1.03,1.28,-1.01,-0.568,-0.856,-0.0768,-0.469,-0.187,-1.25,0.401,-0.568,-0.0446,-0.0758,-1.01,-0.372 (inactive)
COc1c(C)cc(-c2cc3c(c(-c4ccccc4)n2)[Si](C(C)C)(C(C)C)O[C@H]3c2ccccc2)cc1C,-0.102,-0.322 (inactive),-0.0343,-0.154,-0.0516,0.0732,-0.325,0.111,0.613,0.124,0.235,-0.26,-0.0638,-0.243,0.145,-0.212,0.125,0.377,0.124,0.407 (inactive)
C=C(C(=O)CC[C@@H](OC(C)=O)c1ccc(OCCO)cc1)C(C)C,0.773,0.154 (inactive),-0.122,-0.0908,0.76,1.57,-0.773,0.135,0.0246,0.187,0.521,0.0161,0.019,0.933,0.627,1.29,-0.316,-0.12,0.0487,-1.08 (inactive)
